Reference: PubChem BioAssay

Assay: probe aNog binding to arrayed compounds – biochemical, biotinylated probe, 635/667 nm fluorescence, primary screen (AID 1115);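 also: probe is biotinylated aNog protein used at 0.15 µg/mL for 1 h at 4 C; z-score combines 667 nm fluorescence of each spot with its signal to noise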
Conditions: small-molecule microarray, higher = more signal

SMILES | composite z-score
CCCN1C(=O)[C@@]2(CCC(=O)OC(C)(C)C)N=C(c3ccc(OCCCO)cc3)O[C@H]2c2ccccc21 | -0.0875
O=C(O)[C@H]1C[C@H]2C(=O)NCC(=O)N2[C@H]1c1ccc(O)cc1 | -0.312
CC(C)c1ccc(NN2C(C(O)c3ccc(N(C)C)cc3)C=CC3C(=O)N(c4ccccc4)C(=O)C32)cc1 (stereo not given) | 0.842
CCC[C@@H]1C=C(C(=O)O)[C@H](c2ccc(C)cc2)N1S(=O)(=O)c1ccc(C)cc1 | 0.582
CC(C)c1ccc(NN2C(C(O)c3c(F)cccc3Cl)C=CC3C(=O)N(c4ccccc4)C(=O)C32)cc1 (stereo not given) | 1.94
CC(C)=CCCC(C)=CC(O)C1C=CC2C(=O)N(c3ccccc3)C(=O)C2N1Nc1ccccc1 (stereo not given) | 1.88
COCC1=C2[C@@H](CCc3ccccc3)OB(O)C[C@@H]2[C@@H]2C(=O)N(Cc3ccccc3)C(=O)[C@@H]2C1 | 0.362
COC(=O)[C@@]1(Cc2ccc(OC)cc2)[C@H]2c3cc(C(=O)N4CCCC4)n(CCc4c[nH]c5cc(F)ccc45)c3C[C@H]2CN1C(=O)c1ccccc1 | 2.06
CC(C)N1CC=CC23O[C@@H]4C=CCOC(=O)[C@@H]4[C@H]2C(=O)N(CCO)[C@@H]3C1=O (stereo not given in full) | -0.178
COC(=O)C(CC#Cc1ccc2c(c1)[C@]1(C(=O)N2)[C@H](c2ccc(OCCO)cc2)N2[C@H](c3ccccc3)[C@H](c3ccccc3)OC(=O)[C@H]2[C@@H]1C(=O)NC[C@H](O)c1ccccc1)C(=O)OC | 0.333
CC(C)NC(=O)[C@@]1(Cc2ccccc2I)c2ccccc2C(=O)N(Cc2ccccc2)[C@H]1c1ccc(CO)cc1 | -0.422
CCOC(=O)C[C@H]1[C@H](OC(=O)Cc2ccc3c(c2)OCO3)[C@@H](NC(=O)c2ccc(-c3ccccc3)cc2)c2cc(OCCCO)ccc2N1C(=O)c1ccccc1 | -0.287
CC(c1ccccc1)C(O)C1C=CC2C(=O)NC(=O)C2N1Nc1ccccn1 (stereo not given) | 0.496
COc1ccc(C#Cc2ccc3c(c2)[C@]2(C(=O)N3)[C@H](c3ccc(O)cc3)N3[C@H](c4ccccc4)[C@H](c4ccccc4)OC(=O)[C@H]3[C@@H]2C(=O)NC[C@H](O)c2ccccc2)cc1 | 0.305
O=C1O[C@H](c2ccccc2)[C@H](c2ccccc2)N2[C@H]1[C@@H](C(=O)O)[C@]1(C(=O)Nc3ccc(C#CC4(O)CCCCCC4)cc31)[C@H]2c1ccc(OCCO)cc1 | 0.0028
NCCCCCCNC(=O)[C@H]1C[C@H]2C(=O)NCC(=O)N2[C@H]1c1cccc(OCCO)c1 | 0.0234
C=CCOC(=O)[C@H]1[C@@H]2C(=O)O[C@@H](c3ccccc3)[C@@H](c3ccccc3)N2[C@@H](c2ccc(OCCOC(=O)[C@@H]3C[C@@H]4C(=O)NCC(=O)N4[C@@H]3c3ccc(O)cc3)cc2)[C@]12C(=O)Nc1ccccc12 | -0.0216
[N-]=[N+]=Nc1ccccc1C[C@]1(C(=O)NCCN2CCOCC2)N=C(c2ccc(OCCCO)cc2)O[C@H]1c1ccccc1 | -0.465

SMILES | composite z-score
CC(C)N1C(=O)C[C@@](C(=O)NCc2ccccc2)(c2ccc([N+](=O)[O-])cc2)[C@H]1c1ccc(CO)cc1 | -0.498
O=C1OCCC/C=C\[C@H]2OC34C=CCN(Cn5nnc6ccccc65)C(=O)[C@H]3N(CCCCCO)C(=O)[C@@H]4C12 (stereo not given in full) | -0.0894
NCCCCCNC(=O)[C@H]1C[C@H]2C(=O)NCC(=O)N2[C@H]1c1cccc(OCCO)c1 | -0.324
CN1C=C(C(=O)OCCS(C)(=O)=O)C(C(=O)OCCS(C)(=O)=O)=CC(CCCO)=CC1C1CC1 (stereo not given) | 0.257
COCCOC(=O)N1C(=O)[C@@]2(c3cc(C#CC4=CCCCC4)ccc31)[C@H](C(=O)NC[C@H](O)c1ccccc1)[C@H]1C(=O)O[C@H](c3ccccc3)[C@H](c3ccccc3)N1[C@@H]2c1ccc(O)cc1 | 0.996
CCCCCCCCCCC(O)C1C=CC2C(=O)N(Cc3ccccc3)C(=O)C2N1n1cnnc1 (stereo not given) | 0.62
Cc1ccccc1C(O)C1C=CC2C(=O)N(C)C(=O)C2N1N1CCCCC1 (stereo not given) | 1.72
CC(=O)NCCCC[C@@H]1NC(=O)[C@@H]2C[C@H](C(=O)NCCCCCCNC(=O)CS)[C@H](c3ccc(O)cc3)N2C1=O | -0.158
C=CCOC(=O)[C@H]1[C@@H]2C(=O)O[C@@H](c3ccccc3)[C@@H](c3ccccc3)N2[C@@H](c2ccc(OCCOC(=O)[C@@H]3C[C@@H]4C(=O)N5CCC[C@H]5C(=O)N4[C@@H]3c3ccc(O)cc3)cc2)[C@]12C(=O)Nc1ccccc12 | -0.467
C=CCC(OC(C)=O)[C@@H]1[C@@H](N(Cc2ccc(-c3ccccc3)cc2)C(=O)Cc2ccc(OC)cc2)c2cc(OCCCO)ccc2N1C(=O)c1ccc2ccccc2n1 (stereo not given in full) | -0.0544
COC(=O)C(CC#Cc1ccc2c(c1)[C@]1(C(=O)N2)[C@H](C(=O)NC[C@H](O)c2ccccc2)[C@H]2C(=O)O[C@H](c3ccccc3)[C@H](c3ccccc3)N2[C@@H]1c1ccc(OCCO)cc1)C(=O)OC | 0.945
COc1ccc(C(O)C2C=CC3C(=O)N(c4ccccc4)C(=O)C3N2Nc2ccc([N+](=O)[O-])cc2)cc1OCc1ccccc1 (stereo not given) | 2.27
CC(=O)NCCCC[C@@H]1NC(=O)[C@@H]2C[C@H](C(=O)NCCCCN(C)C)[C@H](c3ccc(O)cc3)N2C1=O | -0.23
CC(C)C(=C=CC[C@H](O)c1cccc(OCCO)c1)C[C@H](O)COCc1ccccc1 | 0.0308
CC(C)C(=C=CC[C@@H](O)c1ccccc1OCCO)C[C@@H](O)c1ccccn1 | -0.158
O=C1O[C@@H](c2ccccc2)[C@@H](c2ccccc2)N2[C@@H](c3ccccc3OCCO)[C@]3(C(=O)Nc4ccc(C#CC5(O)CCCCCC5)cc43)[C@@H](C(=O)Nc3nc4ccccc4s3)[C@H]12 | -0.0065
C=CCN1C(=O)[C@]2(O[C@H](CCO)[C@@H]([Si](C)(C)c3ccc(OC)cc3)[C@@H]2C)c2cc(NC(=O)[C@H](C)O)ccc21 | -0.204
